High-throughput results: PubChem BioAssay, National Center for Advancing Translational Sciences (NCATS)
Sampled rows, rich in hits. Any-hit rate of the full collection: about 21%.
SARS PLpro yeast: SARS-CoV PLP inhibition in yeast. S. cerevisiae expressing SARS-CoV PLpro, growth rescue. Potency, µM (series often up to 32.9 µM), for inactives: at the highest dose activity, positive = growth rescue, hits mostly activators. hit rate 0.19% among 330,000; also: potency is read from the fitted curve at half-maximal effect; 0% is about no effect; nearly all actives have a fitted effect of over 55% in size
Pf growth 96h: P. falciparum growth inhibition at 96 hours; Potency, µM (titrated, usually from 28.7 µM), for inactives: at the top dose activity change, negative = inhibition, hits mostly inhibitors; P. falciparum luciferase reporter growth, 96 h; AID 504834; hit rate 6.9% among 320,000; active = well fitted inhibition curve with a large enough effect; inconclusive = small, poorly fitted or top-dose-only effect, or another doubt; inactive = no such curve, though single readings can be large or run the other way; also: potency is read from the fitted curve at half-maximal effect; % is scaled to controls: 0 for no effect and ±100 for the full control effect
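Erythrocytes infected with luciferase-expressing P. falciparum were dispensed at 2% hematocrit and 0.05% parasitemia (final), then incubated with compounds 96 hours at 37 C in 5% CO2. Luminescence after detection reagent addition reported growth.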
CHX counter: affects cycloheximide protein synthesis inhibition readout, counter-screen; cell reporter, cycloheximide protein synthesis inhibition counterscreen; hit rate 12% among 300,000; max response, %; in the data active = max response mostly above about 13%, no sharp cut-off; inactive = mostly below about 14%; also: read at 38.3 µM for the half of the compounds with a filed dose; 0% is about no effect
Shiga toxin inh: inhibitors of Shiga toxin in Vero cells; Vero cells, Shiga toxin protein synthesis inhibition reporter; inhibition, % at 38.7 µM; hit rate 9.2% among 290,000; in the data active = inhibition mostly above about 28%, no sharp cut-off; inactive = mostly below about 43%; also: 0% is about no effect
NS1 function inh: influenza NS1 inhibition. hit rate 0.4% among 270,000. AID 2326. Potency, µM (doses to about 46.1 µM), inactives show top-dose activity, positive = more growth; also: potency is read from the fitted curve at half-maximal effect; actives are rising curves; nearly all actives have a fitted effect of over 50% in size
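A cell-based growth assay was used: compounds that relieve NS1-induced slow growth of budding yeast raise OD600. Assay medium was yeast nitrogen base with ammonium sulphate and -URA supplement, pH 6.0, with 2% galactose.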
Pf growth 48h: inhibits P. falciparum growth in the first generation, 48 h | Potency, µM (top dose mostly 28.7 µM), for inactives: top-dose activity change, negative = inhibition, hits mostly inhibitors | hit rate 5.9% among 310,000 | AID 504832 | P. falciparum luciferase growth in erythrocytes, 48 h; active = well fitted inhibition curve with a large enough effect; inconclusive = small, poorly fitted or top-dose-only effect, or another doubt; inactive = no such curve, though single readings can be large or run the other way; also: potency is read from the fitted curve at half-maximal effect; % is scaled to controls: 0 for no effect and ±100 for the full control effect
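Parasite viability was followed by luminescence of a genomically integrated firefly luciferase. Cultures held 0.1% parasitemia at 2% hematocrit (final), incubated under 5% CO2 at 37 C.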
Active calls of the source: *; ? = inconclusive; nt = not tested or not shown; ! = repeats disagree; [ ] = dose if it differs, or a comment. Unless noted, calls follow the shape of the full dose curve.

SMILES	SARS PLpro yeast	Pf growth 96h	CHX counter	Shiga toxin inh	NS1 function inh	Pf growth 48h
Cc1ccc(NC(=O)Nc2cccn(Cc3c(F)cccc3Cl)c2=O)cc1	0.5%	5.22µM*	-0.8	34.2	-2.3%	-20.3%
N#Cc1ccccc1OCC(=O)NCC1(N2CCCCC2)CCCCC1	-2.8%	-2.9%	5.4	-1.7	-2.7%	3.29µM*
O=C(COC(=O)c1cncc(Br)c1)Nc1ccc2c(c1)OCO2	-1.1%	-19.5%	-0.2	8.1	nt	16.4%
COCC(=O)N1CCC(Oc2ccc(C(=O)NCc3cnc(C)cn3)cc2)CC1	-2.5%	?	3.1	4.1	3.1%	44.2%
COc1ccc(CC(=O)Nc2nc(C)cs2)cc1	0.0%	?	20.1*	29.5	nt	36.6%
COc1ccccc1C(=O)N(C)c1nnc(-c2ccccc2)s1	1.8%	?	37.1*	65.8*	-50.2%	0.0%
CC1(C)CC(C#N)(N2CCOCC2)CCO1 (configuration not stated)	nt	nt	-0.7	11.7	1.4%	21.4%
Cc1ccc(CNC(=O)C2(C)Oc3ccccc3NC2=O)cc1 (configuration not stated)	-3.9%	2.4%	-2.2	-8.6	-8.6%	nt
CC(=O)Nc1cccc(C(=O)/C=C/c2ccc(/C=C/C(=O)c3cccc(NC(C)=O)c3)cc2)c1	-4.0%	9.28µM*	35.4*	45.3	10.4%	2.94µM*
COc1ccc(CNC2CC(C)N(C)CC2C)cc1OC (configuration not stated)	-1.7%	-18.1%	-2.8	-16.6	1.7%	10.4µM*
Cc1ccc(S(=O)(=O)N/N=C/c2ccc(O)cc2O)cc1[N+](=O)[O-]	0.7%	7.2%	17.8*	58.3*	8.6%	18.5%
COc1cc(/C=N\NC(=O)c2sc(N)nc2C)cc(OC)c1OC	7.2%	?	12.0	-11.4	17.7%	?
Cc1ccc(OCC(=O)N(C)CC(=O)N(CC(C)C)c2c(N)n(CC(C)C)c(=O)[nH]c2=O)c(C)c1	-4.6%	?	nt	nt	nt	?
O=C(c1ccc2c3c(cccc13)CC2)C1CCCN(CC2CC2)C1 (configuration not stated)	-0.5%	?	-6.7	5.7	4.5%	?
O=C(COC(=O)c1cc(F)cc(F)c1)Nc1cccnc1Cl	-4.0%	57.1%	6.5	-6.0	nt	20.0%
O=C(NNC(=O)c1ccccc1F)c1ccc2nc[nH]c2c1	3.4%	79.3%	21.8*	67.6	1.1%	52.4%
COCCNc1oc(/C=C/c2ccccc2)nc1C#N	0.6%	150.0%	56.0*	112.5*	-4.6%	123.4%
CNc1nnc(SCC(=O)c2cc(C)n(C3CC3)c2C)s1	-11.0%	28.2%	nt	nt	nt	91.7%
COC(=O)c1c(NC(=O)c2ccc([N+](=O)[O-])o2)sc2c1CCN(C(C)C)C2	-11.7%	?	23.1*	15.4	-106.6%	14.7µM*
CC(C)CC(=O)NC1(C(F)(F)F)C(=O)N(CC(C)C)C2=C1C(=O)CC(C)(C)C2 (configuration not stated)	-5.9%	-2.5%	-3.3	-1.3	-3.1%	0.5%
CN(C)Cc1c(C(=O)N/N=C/C=C/c2ccccc2)nnn1-c1nonc1N	22.4%	-29.7%	28.6*	-1.3	?	-9.3%
O=C1/C(=C\c2ccc(O)cc2)SC(=S)N1/N=C/c1ccc(O)cc1	-0.7%	-8.3%	12.4*	26.1	0.9%	0.4%
COc1cc(/C=C(/C#N)c2nc3ccccc3[nH]2)ccc1OCc1ccc(C(=O)O)o1	-8.2%	?	10.4	49.9	10.6%	?
COc1ccc(/C(C)=N/Nc2nc(C)c(C(C)=O)s2)cc1	9.8%	2.6%	11.8*	65.1*	-1.7%	?
Cc1ccc(C(=O)Nc2cccc(C(F)(F)F)c2)cc1NC(=O)c1c[nH]c2cc(C(F)(F)F)ccc2c1=O	-4.6%	nt	nt	nt	nt	nt
SMILES	SARS PLpro yeast	Pf growth 96h	CHX counter	Shiga toxin inh	NS1 function inh	Pf growth 48h
COCCN1CN=C(Nc2nc3ccccc3s2)NC1	-4.3%	18.2%	20.7*	30.9*	-6.5%	46.3%
CCN1CCc2c(sc(NC(=O)c3ccc4ccccc4c3)c2C(N)=O)C1	-0.5%	?	19.6*	28.0	-23.6%	11.7µM*
CNc1nnc(SCC(=O)N2c3ccccc3NC(=O)CC2C)s1 (configuration not stated)	6.9%	?	nt	nt	nt	37.1%
CC1CC1C(=O)Nc1nc(-c2ccc(Cl)s2)cs1 (configuration not stated)	-0.4%	-1.0%	37.5*	130.5*	nt	-28.5%
CCN(CC)C(=O)COC(=O)c1cc(-c2ccc(OC)cc2)nc2ccccc12	-6.4%	nt	23.0*	34.7	-9.0%	-2.5%
Cc1cc(=O)c2c([nH]1)c(C)cc1[nH]c(C)c(C)c12	-3.7%[6.58 µM]	?	nt	nt	nt	?
COc1ccccc1C(=O)COC(=O)/C(=C/c1ccccc1)NC(C)=O	2.5%	39.9%	nt	nt	nt	17.9%
CC(C)N1CCc2c(sc(NC(=O)c3ccc(S(=O)(=O)N4CCOCC4)cc3)c2C#N)C1	1.6%	?	-1.6	10.4	-8.1%	-12.9%
CC(=O)Nc1ccc(S(=O)(=O)Nc2nccs2)cc1	2.4%	?	-2.5	-2.2	?	-1.1%
Nc1c(C(=O)c2ccccc2)oc2ccccc12	-6.0%	-8.2%	22.1*	27.7	-4.8%	nt
O=C(c1cc(Br)ccc1Cl)N1CCN(c2ncccn2)CC1	0.0%	2.9%	-1.7	-4.0	-6.2%	0.7%
O=C(Nn1c(COc2ccccc2)nc2ccccc2c1=O)C(Cl)(Cl)Cl	-5.3%	-1.3%	10.3	3.1	-42.1%	-1.7%
Cc1ccc(-c2nn(-c3cc(Cl)ccc3[N+](=O)[O-])c(=O)c3ccccc23)cc1C	2.9%	?	-1.5	-4.1	26.4%	5.22µM*
COc1ccc(OCc2cc(C(=O)N(C)CC3CCCCO3)no2)c(Cl)c1 (configuration not stated)	-2.4%	?	48.3*	78.6*	-22.7%	49.5%
c1ccc(-c2csc(Nc3ccc4c(c3)OCCO4)n2)cc1	nt	101.8%	54.1*	97.2*	6.4%	42.9%
CCN(C(=O)COC(=O)CCc1c[nH]c2ccccc12)c1c(N)n(Cc2ccccc2)c(=O)[nH]c1=O	0.2%	0.2%	nt	nt	nt	4.9%
COC(=O)c1cn(NC(=O)c2ccc(OC)c(OC)c2)c(=O)c2ccccc12	9.4%	13.1µM*	-1.2	14.2	5.0%	?
CCCNC(=O)c1oc2ccc3c(c2c1C)C(O)CC(C)(C)O3 (configuration not stated)	1.3%	-0.8%	9.6	40.4	3.5%	26.6%
